Reference: the supplement of paper PMC10849652
Targets with a hit are over-represented here; the source holds about 8,800 in all. About 0.5% of all pairs of compound and target were hits.

Key:
Experiment in all cases: log2 fold change, soluble protein after heating vs DMSO (PISA); higher = thermal stabilisation; K562 lysate, 10 uM; active = over 0.2 and 3.5 SD of the protein, either way, in both replicates (recomputed)
ibrutinib = compound: C=CC(=O)N1CCC[C@@H](n2nc(-c3ccc(Oc4ccccc4)cc3)c3c(N)ncnc32)C1 [ibrutinib]
Procedure, shortened: (§1)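 Thermal stability, expressed as log-two fold change relative to solvent controls, is given from duplicates. Crude K562 extract in PBS pH 7.4 with 1 mM MgCl2, at 1 mg/mL protein, was treated with 10 μM compound for 30 min and heated in aliquots for 3 min across 48°C-58°C. After pooling, adjustment to 0.5% NP-40 at 4°C and centrifugation at 21,000xg for 90 min, supernatant protein was measured by TMTpro 16plex LC-MS/MS with channel sums equalised.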

[1] = compound: CC(=O)c1cnc2ccc(-c3cc(Cl)c(O)c(Cl)c3)nc2c1N[C@H]1CC[C@H](CN(C)C)CC1
Procedure, shortened: as §1

ralimetinib = compound: CC(C)(C)Cn1c(N)nc2ccc(-c3[nH]c(C(C)(C)C)nc3-c3ccc(F)cc3)nc21 [ralimetinib]
Procedure, shortened: as §1

[2] = compound: CC(C)(O)CC(=O)NCCn1ccc2ncnc(Nc3ccc(Oc4cccc(C(F)(F)F)c4)c(Cl)c3)c21
Procedure, shortened: as §1

[3] = compound: CC(C)C1=C2N=C(C=C(N2N=C1)NCC3=CC=CC=C3)NCCCCCCN
Procedure, shortened: as §1

[4] = compound: CC1=C(C(CC(=O)N1)C2=CC=C(C=C2)C(F)(F)F)C(=O)NC3=C(C=C4C(=C3)C=NN4)F
Procedure, shortened: as §1

[5] = compound: CC1=C(C2=C(C=C1)C(=O)C3=CC=CC=C3N2CCCN)C
Procedure, shortened: as §1

[6] = compound: CC1=C(C=C(C=C1)NC(=O)C2=CC(=CC=C2)C(C)(C)C#N)NC3=CC4=C(C=C3)N=CN(C4=O)C
Procedure, shortened: as §1

[7] = compound: CC1=C(C=C(C=C1)NC(=O)C2=CC(=CC=C2)N(C)C)NC(=O)C3=CC=C(C=C3)O
Procedure, shortened: as §1

[8] = compound: CC1=CC=C(C=C1)SC2=C3C=C(SC3=CN=C2)C(=O)N
Procedure, shortened: as §1

vemurafenib = compound: CCCS(=O)(=O)Nc1ccc(F)c(C(=O)c2c[nH]c3ncc(-c4ccc(Cl)cc4)cc23)c1F [vemurafenib]
Procedure, shortened: as §1

[9] = compound: CCCS(=O)(=O)Nc1ccc(F)c(C(=O)c2c[nH]c3ncc(Cl)cc23)c1F
Procedure, shortened: as §1

barasertib = compound: CCN(CCCOc1ccc2c(Nc3cc(CC(=O)Nc4cccc(F)c4)[nH]n3)ncnc2c1)CCOP(=O)(O)O [barasertib]
Procedure, shortened: as §1

[10] = compound: CC[C@@H]1C(=O)N(C)c2cnc(Nc3ccc(C(=O)NC4CCN(C)CC4)cc3OC)nc2N1C1CCCC1
Procedure, shortened: as §1

volasertib = compound: CC[C@@H]1C(=O)N(C)c2cnc(Nc3ccc(C(=O)N[C@H]4CC[C@H](N5CCN(CC6CC6)CC5)CC4)cc3OC)nc2N1C(C)C [volasertib]
Procedure, shortened: as §1

[11] = compound: CCn1c(C(=O)N(C2CC2)C2CC2)cc2c3c(ncn3C)c(Nc3cc(C)n(C)n3)nc21
Procedure, shortened: as §1

[12] = compound: CCn1cc(-c2ccnc3[nH]c(-c4cccc(CN(C)C)c4)cc23)c(-c2ccc(NC(=O)N(C)C)cc2)n1
Procedure, shortened: as §1

[13] = compound: CN1CCC(CNc2ccc3ncc(-c4cccc(OC(F)(F)F)c4)n3n2)CC1
Procedure, shortened: as §1

saracatinib = compound: CN1CCN(CCOc2cc(OC3CCOCC3)c3c(Nc4c(Cl)ccc5c4OCO5)ncnc3c2)CC1 [saracatinib]
Procedure, shortened: as §1

sotrastaurin = compound: CN1CCN(c2nc(C3=C(c4c[nH]c5ccccc45)C(=O)NC3=O)c3ccccc3n2)CC1 [sotrastaurin]
Procedure, shortened: as §1

Measured: log2 fold change

AP3D1 isoform 5 (UniProt O14617)
inactive: ibrutinib 0.033 | [1] -0.012 | ralimetinib 0.028 | [2] -0.012 | [3] -0.007 | [4] -0.014 | [5] -0.024 | [6] 0.011 | [7] 0.01 | [8] 0.006 | vemurafenib -0.001 | [9] -0.002 | barasertib 0.036 | [10] -0.004 | volasertib 0 | [11] 0.002 | [12] -0.08 | [13] 0.034 | saracatinib 0.001 | sotrastaurin 0.013

AKAP8 (UniProt O43823)
inactive: ibrutinib 0 | [1] -0.019 | ralimetinib -0.039 | [2] -0.084 | [3] -0.009 | [4] 0.076 | [5] -0.056 | [6] -0.158 | [7] 0.016 | [8] -0.03 | vemurafenib 0.006 | [9] 0.044 | barasertib 0.056 | [10] -0.009 | volasertib -0.03 | [11] -0.013 | [12] -0.056 | [13] 0.044 | saracatinib 0.075 | sotrastaurin 0.008

AFF4 (UniProt Q9UHB7)
inactive: ibrutinib 0.172 | [1] -0.009 | ralimetinib -0.049 | [2] 0.033 | [3] -0.008 | [4] -0.028 | [5] -0.047 | [6] 0.009 | [7] 0.002 | [8] 0.024 | vemurafenib 0.157 | [9] -0.012 | barasertib -0.072 | [10] 0.001 | volasertib -0.019 | [11] 0.023 | [12] -0.133 | [13] -0.04 | saracatinib -0.009 | sotrastaurin 0.002

ABCD3 (UniProt P28288)
Sequence of UniProt P28288 (P28288 whole entry, looked up): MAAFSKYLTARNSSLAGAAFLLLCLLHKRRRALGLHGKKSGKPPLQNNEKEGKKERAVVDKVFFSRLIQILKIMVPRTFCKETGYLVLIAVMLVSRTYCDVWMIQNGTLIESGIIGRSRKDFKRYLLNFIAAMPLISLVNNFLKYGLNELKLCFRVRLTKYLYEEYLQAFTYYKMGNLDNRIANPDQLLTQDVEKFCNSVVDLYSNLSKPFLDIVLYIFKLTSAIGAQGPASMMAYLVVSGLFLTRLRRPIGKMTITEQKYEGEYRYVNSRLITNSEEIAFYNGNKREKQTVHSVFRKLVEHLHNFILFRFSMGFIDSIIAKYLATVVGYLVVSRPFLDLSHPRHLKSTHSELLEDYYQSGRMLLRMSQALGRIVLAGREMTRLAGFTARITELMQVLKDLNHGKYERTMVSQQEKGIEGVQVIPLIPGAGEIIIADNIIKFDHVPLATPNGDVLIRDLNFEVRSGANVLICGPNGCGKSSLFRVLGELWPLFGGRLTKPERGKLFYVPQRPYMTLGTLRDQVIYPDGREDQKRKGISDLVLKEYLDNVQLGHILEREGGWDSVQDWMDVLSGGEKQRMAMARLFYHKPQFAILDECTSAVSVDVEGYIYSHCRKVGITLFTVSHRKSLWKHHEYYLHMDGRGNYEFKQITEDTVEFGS
inactive: ibrutinib -0.035 | [1] -0.083 | ralimetinib -0.067 | [2] 0.064 | [3] 0.185 | [4] 0.01 | [5] -0.096 | [6] -0.028 | [7] -0.073 | [8] -0.031 | vemurafenib 0.078 | [9] 0.058 | barasertib 0.053 | [10] -0.077 | volasertib -0.029 | [11] -0.07 | [12] -0.054 | [13] 0.044 | saracatinib -0.071 | sotrastaurin 0.073

APEX1 (UniProt P27695)
inactive: ibrutinib 0.048 | [1] -0.001 | ralimetinib -0.014 | [2] 0.026 | [3] 0.006 | [4] 0.001 | [5] -0.02 | [6] -0.011 | [7] 0.01 | [8] 0.019 | vemurafenib 0.019 | [9] 0.017 | barasertib -0.027 | [10] -0.03 | volasertib -0.004 | [11] 0.043 | [13] -0.07 | saracatinib -0.001 | sotrastaurin 0.009
active: [12] 0.37

ABHD17A isoform 2 (UniProt Q96GS6)
inactive: ibrutinib -0.03 | [1] 0.011 | ralimetinib 0.039 | [2] -0.035 | [3] 0.032 | [4] -0.042 | [5] -0.065 | [6] -0.023 | [7] -0.097 | [8] -0.098 | vemurafenib -0.007 | [9] -0.08 | barasertib 0.007 | [10] 0.036 | volasertib 0.012 | [11] 0.022 | [12] 0.001 | [13] 0.013 | saracatinib -0.027 | sotrastaurin -0.05

ANKRD52 (UniProt Q8NB46)
Sequence of UniProt Q8NB46 (Q8NB46 whole entry, looked up): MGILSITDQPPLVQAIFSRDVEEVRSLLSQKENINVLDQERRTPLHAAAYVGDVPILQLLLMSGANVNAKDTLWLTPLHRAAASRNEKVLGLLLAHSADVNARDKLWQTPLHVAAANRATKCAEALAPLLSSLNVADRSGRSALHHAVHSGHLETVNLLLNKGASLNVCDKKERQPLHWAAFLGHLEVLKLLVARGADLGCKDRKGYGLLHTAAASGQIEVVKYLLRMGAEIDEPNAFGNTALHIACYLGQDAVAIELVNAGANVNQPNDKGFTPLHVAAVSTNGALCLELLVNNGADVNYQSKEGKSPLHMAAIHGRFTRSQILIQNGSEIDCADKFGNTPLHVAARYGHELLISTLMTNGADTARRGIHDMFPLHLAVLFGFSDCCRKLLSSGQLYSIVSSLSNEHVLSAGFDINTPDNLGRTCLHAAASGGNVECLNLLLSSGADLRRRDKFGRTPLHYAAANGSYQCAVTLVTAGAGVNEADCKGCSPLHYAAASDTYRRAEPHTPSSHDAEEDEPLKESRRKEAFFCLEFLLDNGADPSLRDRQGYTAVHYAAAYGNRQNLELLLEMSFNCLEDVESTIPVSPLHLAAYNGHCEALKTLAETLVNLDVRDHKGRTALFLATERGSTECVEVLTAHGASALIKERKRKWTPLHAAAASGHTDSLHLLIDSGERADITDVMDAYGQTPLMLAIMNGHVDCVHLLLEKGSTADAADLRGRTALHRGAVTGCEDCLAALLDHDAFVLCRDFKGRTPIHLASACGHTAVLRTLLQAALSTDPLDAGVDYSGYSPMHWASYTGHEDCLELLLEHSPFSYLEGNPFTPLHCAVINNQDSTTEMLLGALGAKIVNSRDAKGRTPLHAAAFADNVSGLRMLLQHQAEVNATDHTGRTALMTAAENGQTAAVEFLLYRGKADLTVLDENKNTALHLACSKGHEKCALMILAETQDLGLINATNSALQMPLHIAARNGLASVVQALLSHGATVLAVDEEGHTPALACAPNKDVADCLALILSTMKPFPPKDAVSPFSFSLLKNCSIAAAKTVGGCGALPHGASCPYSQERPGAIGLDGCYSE
inactive: ibrutinib 0.01 | [1] -0.089 | ralimetinib -0.002 | [2] -0.025 | [3] 0.022 | [4] 0.007 | [5] -0.058 | [6] 0.011 | [7] 0.047 | vemurafenib -0.052 | [9] 0.032 | barasertib 0.029 | [10] -0.019 | volasertib 0.097 | [11] 0.063 | [12] 0.061 | [13] -0.015 | saracatinib -0.022 | sotrastaurin -0.008
active: [8] -0.363

ANKRD54 (UniProt Q6NXT1)
Sequence of UniProt Q6NXT1 (Q6NXT1 whole entry, looked up): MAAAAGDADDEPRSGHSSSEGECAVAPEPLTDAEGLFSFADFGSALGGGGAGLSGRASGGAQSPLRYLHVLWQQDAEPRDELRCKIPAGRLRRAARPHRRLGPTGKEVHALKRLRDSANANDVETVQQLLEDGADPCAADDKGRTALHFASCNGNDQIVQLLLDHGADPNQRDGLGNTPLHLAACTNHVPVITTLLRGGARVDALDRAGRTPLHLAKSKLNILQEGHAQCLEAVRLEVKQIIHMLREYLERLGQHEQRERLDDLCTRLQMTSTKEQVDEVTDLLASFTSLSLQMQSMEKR
inactive: ibrutinib -0.054 | [1] -0.002 | ralimetinib 0.063 | [2] -0.006 | [3] 0.044 | [4] 0.003 | [5] 0.001 | [6] -0.006 | [7] 0.01 | [8] -0.023 | vemurafenib -0.031 | [9] 0.053 | barasertib -0.026 | [10] 0.021 | volasertib 0.006 | [11] -0.005 | [12] 0.004 | [13] 0.011 | saracatinib -0.004 | sotrastaurin 0.001

ACTBL2 (UniProt Q562R1)
Sequence of UniProt Q562R1 (Q562R1 whole entry, looked up): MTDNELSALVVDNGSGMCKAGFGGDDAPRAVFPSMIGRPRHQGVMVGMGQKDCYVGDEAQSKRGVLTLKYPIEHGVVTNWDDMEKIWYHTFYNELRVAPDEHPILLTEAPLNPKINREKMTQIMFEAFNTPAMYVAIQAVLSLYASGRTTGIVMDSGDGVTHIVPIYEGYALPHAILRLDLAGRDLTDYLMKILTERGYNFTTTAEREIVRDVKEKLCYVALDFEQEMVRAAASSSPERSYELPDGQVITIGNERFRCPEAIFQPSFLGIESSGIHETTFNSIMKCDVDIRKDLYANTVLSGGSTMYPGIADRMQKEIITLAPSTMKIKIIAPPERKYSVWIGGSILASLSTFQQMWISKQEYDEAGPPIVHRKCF
inactive: ibrutinib 0.001 | [1] -0.016 | ralimetinib 0.006 | [2] 0.082 | [3] -0.034 | [4] 0.086 | [5] 0.069 | [6] -0.043 | [7] 0.017 | [8] 0.123 | vemurafenib -0.097 | [9] 0.089 | barasertib -0.117 | [10] 0.098 | volasertib -0.166 | [11] 0.105 | [12] 0.417 | [13] -0.023 | saracatinib -0.108 | sotrastaurin 0.049

ADRM1 (UniProt Q16186)
inactive: ibrutinib 0.005 | [1] -0.009 | ralimetinib 0.027 | [2] -0.007 | [3] 0.026 | [4] -0.028 | [5] -0.011 | [6] 0.019 | [7] 0.012 | [8] -0.01 | vemurafenib -0.01 | [9] 0.033 | barasertib 0.031 | [10] -0.026 | volasertib -0.036 | [11] 0.008 | [12] -0.024 | [13] -0.027 | saracatinib 0 | sotrastaurin 0.002

ARL1 (UniProt P40616)
Sequence of UniProt P40616 (P40616 whole entry, looked up): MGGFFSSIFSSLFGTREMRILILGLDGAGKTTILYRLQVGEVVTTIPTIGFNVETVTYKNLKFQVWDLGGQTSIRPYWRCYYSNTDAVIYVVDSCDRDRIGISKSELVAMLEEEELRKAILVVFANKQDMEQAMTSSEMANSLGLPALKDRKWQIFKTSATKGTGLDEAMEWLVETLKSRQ
inactive: ibrutinib -0.029 | [1] -0.005 | ralimetinib 0.027 | [2] -0.001 | [3] -0.017 | [4] 0.098 | [5] -0.026 | [6] 0.134 | [7] -0.021 | [8] -0.027 | vemurafenib 0.046 | [9] 0.007 | barasertib -0.031 | [10] 0.03 | volasertib -0.066 | [11] -0.04 | [12] -0.101 | [13] -0.005 | saracatinib -0.005 | sotrastaurin 0.042

ACSL1 (UniProt P33121)
inactive: ibrutinib 0.009 | [1] 0.008 | ralimetinib -0.004 | [2] -0.075 | [3] 0.01 | [4] 0.024 | [5] 0.004 | [6] -0.01 | [7] 0.026 | [8] -0.004 | vemurafenib 0.021 | [9] 0.023 | barasertib 0.046 | [10] -0.054 | volasertib -0.1 | [11] 0.038 | [12] -0.014 | [13] -0.242 | saracatinib -0.066 | sotrastaurin -0.002

ALG13 (UniProt Q9NP73)
inactive: ibrutinib 0.118 | [1] 0.037 | ralimetinib 0.008 | [2] 0.026 | [3] 0.022 | [4] 0.065 | [5] -0.025 | [6] 0.063 | [7] 0.012 | [8] -0.001 | vemurafenib 0.014 | [9] 0.015 | barasertib 0.054 | [10] 0.041 | volasertib -0.041 | [11] -0.016 | [12] -0.14 | [13] 0.086 | saracatinib 0.023 | sotrastaurin 0.017

ACACB (UniProt O00763)
Sequence of UniProt O00763 (O00763 whole entry, looked up): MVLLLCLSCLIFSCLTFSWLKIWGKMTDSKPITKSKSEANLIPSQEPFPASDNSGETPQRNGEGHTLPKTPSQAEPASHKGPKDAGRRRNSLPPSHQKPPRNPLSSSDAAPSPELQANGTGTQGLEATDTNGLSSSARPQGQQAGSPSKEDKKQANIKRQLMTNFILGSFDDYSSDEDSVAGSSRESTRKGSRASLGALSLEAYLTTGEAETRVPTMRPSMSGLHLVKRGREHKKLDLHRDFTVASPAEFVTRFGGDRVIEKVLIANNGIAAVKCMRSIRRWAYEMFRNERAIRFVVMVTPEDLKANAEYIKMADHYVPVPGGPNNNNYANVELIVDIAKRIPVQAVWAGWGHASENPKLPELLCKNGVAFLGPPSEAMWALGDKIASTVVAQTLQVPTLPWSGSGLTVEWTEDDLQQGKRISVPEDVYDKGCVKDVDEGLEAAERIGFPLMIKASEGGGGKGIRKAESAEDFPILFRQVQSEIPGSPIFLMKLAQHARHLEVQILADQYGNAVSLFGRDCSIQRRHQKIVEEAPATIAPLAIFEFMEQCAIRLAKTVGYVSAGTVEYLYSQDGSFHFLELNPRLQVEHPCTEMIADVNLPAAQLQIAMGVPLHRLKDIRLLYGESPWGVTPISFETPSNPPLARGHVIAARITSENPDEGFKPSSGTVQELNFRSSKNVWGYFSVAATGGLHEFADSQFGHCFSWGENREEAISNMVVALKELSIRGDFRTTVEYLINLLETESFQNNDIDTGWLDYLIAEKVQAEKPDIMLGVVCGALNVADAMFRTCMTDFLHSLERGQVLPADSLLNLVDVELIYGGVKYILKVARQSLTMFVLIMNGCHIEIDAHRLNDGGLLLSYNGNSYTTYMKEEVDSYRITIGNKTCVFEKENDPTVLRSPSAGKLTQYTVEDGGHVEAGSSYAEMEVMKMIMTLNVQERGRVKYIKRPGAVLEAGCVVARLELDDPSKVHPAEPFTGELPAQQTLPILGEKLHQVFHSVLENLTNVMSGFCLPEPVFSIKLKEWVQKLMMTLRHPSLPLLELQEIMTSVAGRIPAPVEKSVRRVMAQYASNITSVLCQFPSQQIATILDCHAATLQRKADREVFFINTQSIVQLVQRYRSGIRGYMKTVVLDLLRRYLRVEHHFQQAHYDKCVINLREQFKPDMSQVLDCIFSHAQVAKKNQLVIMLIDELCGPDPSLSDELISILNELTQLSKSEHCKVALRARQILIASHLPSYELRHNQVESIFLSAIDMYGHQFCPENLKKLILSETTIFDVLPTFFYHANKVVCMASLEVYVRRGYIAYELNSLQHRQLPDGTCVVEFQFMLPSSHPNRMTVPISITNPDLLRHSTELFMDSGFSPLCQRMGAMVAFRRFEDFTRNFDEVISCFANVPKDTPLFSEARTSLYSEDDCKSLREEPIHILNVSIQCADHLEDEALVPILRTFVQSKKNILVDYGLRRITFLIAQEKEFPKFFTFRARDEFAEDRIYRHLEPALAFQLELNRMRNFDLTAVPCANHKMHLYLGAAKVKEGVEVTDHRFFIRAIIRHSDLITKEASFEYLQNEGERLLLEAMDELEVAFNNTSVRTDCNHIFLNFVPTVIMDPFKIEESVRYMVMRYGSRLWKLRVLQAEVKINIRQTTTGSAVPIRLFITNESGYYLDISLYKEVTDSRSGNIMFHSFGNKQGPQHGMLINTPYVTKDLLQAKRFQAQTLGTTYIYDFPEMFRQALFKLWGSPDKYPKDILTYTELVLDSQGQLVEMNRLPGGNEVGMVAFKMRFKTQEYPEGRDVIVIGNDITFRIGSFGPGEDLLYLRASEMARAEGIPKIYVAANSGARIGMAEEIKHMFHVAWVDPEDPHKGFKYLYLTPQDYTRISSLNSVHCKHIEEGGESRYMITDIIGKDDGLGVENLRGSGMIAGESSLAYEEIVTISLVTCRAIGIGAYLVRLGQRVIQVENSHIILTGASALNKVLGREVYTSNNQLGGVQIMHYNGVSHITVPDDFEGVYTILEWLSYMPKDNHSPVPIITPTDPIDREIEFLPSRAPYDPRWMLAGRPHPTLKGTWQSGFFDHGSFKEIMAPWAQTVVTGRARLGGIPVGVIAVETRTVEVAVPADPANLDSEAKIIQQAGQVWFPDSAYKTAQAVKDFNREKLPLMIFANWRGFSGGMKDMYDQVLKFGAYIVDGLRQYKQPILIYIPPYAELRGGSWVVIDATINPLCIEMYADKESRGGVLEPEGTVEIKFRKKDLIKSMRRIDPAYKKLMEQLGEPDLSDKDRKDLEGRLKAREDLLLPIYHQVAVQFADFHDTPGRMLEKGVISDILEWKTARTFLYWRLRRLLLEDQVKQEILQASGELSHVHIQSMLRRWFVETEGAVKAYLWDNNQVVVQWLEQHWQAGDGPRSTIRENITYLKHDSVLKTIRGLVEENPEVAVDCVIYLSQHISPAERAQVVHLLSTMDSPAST
inactive: ibrutinib 0.051 | [1] 0.018 | ralimetinib 0.069 | [2] 0.032 | [3] 0.014 | [4] -0.036 | [5] 0.015 | [6] 0.021 | [7] 0.052 | [8] 0.022 | vemurafenib 0.012 | [9] 0.028 | barasertib 0.024 | [10] -0.113 | volasertib -0.11 | [11] 0.038 | [12] -0.14 | [13] 0.027 | saracatinib 0.018 | sotrastaurin 0.037

ALKBH4 (UniProt Q9NXW9)
inactive: ibrutinib 0.076 | [1] 0.056 | ralimetinib 0.032 | [2] 0.003 | [3] -0.031 | [4] 0.031 | [5] -0.036 | [6] 0.004 | [7] -0.006 | [8] 0.002 | vemurafenib 0.061 | [9] 0.018 | barasertib 0.086 | [10] -0.133 | volasertib -0.068 | [11] 0.074 | [12] 0.025 | [13] 0 | saracatinib -0.019 | sotrastaurin 0.036

ARAF (UniProt P10398)
active: vemurafenib 0.411
inactive: ibrutinib 0.071 | [1] -0.012 | ralimetinib 0.029 | [2] -0.01 | [3] 0.058 | [4] -0.007 | [5] 0.004 | [6] 0.004 | [7] 0.041 | [8] 0.003 | [9] 0.058 | barasertib 0.015 | [10] -0.069 | volasertib -0.038 | [11] -0.015 | [12] 0.042 | [13] 0 | saracatinib 0.005 | sotrastaurin 0.002
